# Results with a measured potency or affinity are listed apart. Active and inactive are the calls of the source.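 The calls were made as follows: active = cell killing, with a fitted active concentration at or below twice the top valid dose tested; inconclusive = flat curve with moderate cell loss, or an unreliable fit; inactive = effect in the rising direction, plus the rest.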
# Experiment: HEK293T cell cytotoxicity, dose response, cytotoxicity control, plate reader, dry powder, set 10 (AID 743315)
# Details: HEK293T viability, CellTiter-Glo ATP luminescence, 72 h; series mostly up to 26 µM; activity change, negative = cytotoxicity: at the top concentration
SMILES,"activity change, negative = cytotoxicity",outcome
c1ccc(OCCn2cnc3ccccc32)cc1,79.4% (inactive),
S=c1[nH]c2ccccc2n1CCOc1ccc(Cl)cc1,-22.7% (inactive),
O=c1[nH]c2ccccc2n1CCOc1ccccc1,-28.5% (inactive),
COc1cccc(OCCn2c(=S)[nH]c3ccccc32)c1,6.36% (inactive),
COCc1nc2ccccc2n1CCOc1ccc(C(C)(C)C)cc1,32.5% (inactive),
Cc1ccc(C(C)C)c(OCCn2c(=S)[nH]c3c(F)cccc32)c1,33.2% (inactive),
Cc1cccc2[nH]c(=S)n(CCOc3ccccc3)c12,43.9% (inactive),
COc1ccccc1OCCn1c(=S)[nH]c2ccccc21,16.7% (inactive),
Cc1ccc2c(c1)[nH]c(=S)n2CCOc1ccccc1,,inactive
Fc1cccc2c1[nH]c(=S)n2CCOc1ccccc1,,inactive
Cc1cccc(OCCn2c(=S)[nH]c3ccc(C(F)(F)F)cc32)c1,8.08% (inactive),
S=c1[nH]c2cccc(Cl)c2n1CCOc1ccccc1,,inactive
Fc1ccc(OCCn2c(=S)[nH]c3ccccc32)cc1,-1.94% (inactive),
CC(C)c1ccccc1NCCn1c(=S)[nH]c2ccccc21,29.9% (inactive),
Cc1ccc(OCCn2c(=S)[nH]c3ccccc32)c(C(C)C)c1,,inactive
S=c1[nH]c2cc(Cl)ccc2n1CCOc1ccccc1,-14.4% (inactive),
CC(C)(C)c1ccccc1OCCn1c(=S)[nH]c2ccccc21,-30.9% (inactive),
Fc1ccc2c(c1)[nH]c(=S)n2CCOc1ccccc1,,inactive
Cc1ccc(C(C)C)c(OCCn2c(=S)[nH]c3cccc(F)c32)c1,2.92% (inactive),
S=c1[nH]c2ccccc2n1CCOc1ccccc1Cl,12.9% (inactive),
Cc1ccc(C(C)C)c(OCCn2c(=S)[nH]c3ccc(Cl)cc32)c1,25% (inactive),
CC(C)c1ccccc1OCCn1c(=S)[nH]c2ccccc21,-19.5% (inactive),
Cc1ccc(OCCn2cnc3ccccc32)cc1,-28.6% (inactive),
Cc1ccc(C(C)C)c(OCCn2c(=S)[nH]c3cccc(Cl)c32)c1,5.65% [at 12 µM] (inactive),

# From PubChem BioAssay AID743315 (Broad Institute, 2014)
